The record followed here is the supplement of paper PMC9337992.

± gives the standard deviation of the averaged measurements.

The experiment deals with MDAMB436. As to the kind of experiment: cell proliferation (confluence) relative to DMSO control; higher = less growth inhibition. As to conditions: 5 uM; 6 d. Here is the method:
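Epigenetic chemical probe screen: 15 TNBC cell lines, 500 cells per well in 384-well plates, treated with 5 uM of each of 36 SGC probes for 6 d. Confluency was imaged by IncuCyte ZOOM and normalised to DMSO control wells. Four replicate wells per compound.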
As to `COc1cc(C(=O)N2CC[C@@H](O)[C@@H](N)C2)cc2nc(-c3cc4ccccc4n3CC3CC3)n(C)c12`, the cell proliferation worked out at 76.4 ± 6.2%.

Take `O=C(O)CNC(=O)c1c(O)c2ccccc2n(Cc2ccccc2)c1=O`: the cell proliferation turned out to be 96.4 ± 0.42%. The compound `c1ccc([C@@H]2C[C@H]2NC2CCNCC2)cc1` registered a cell proliferation of 93.8 ± 3.3%.
